This is an account of results in ChEMBL document CHEMBL1961873, “Compounds: GSK PKIS; Assays: Nanosyn kinase panel” (2012).

In the first test the target is T1, Cytoplasmic tyrosine-protein kinase BMX (Homo sapiens) (UniProt P51813).
T1 sequence (whole entry): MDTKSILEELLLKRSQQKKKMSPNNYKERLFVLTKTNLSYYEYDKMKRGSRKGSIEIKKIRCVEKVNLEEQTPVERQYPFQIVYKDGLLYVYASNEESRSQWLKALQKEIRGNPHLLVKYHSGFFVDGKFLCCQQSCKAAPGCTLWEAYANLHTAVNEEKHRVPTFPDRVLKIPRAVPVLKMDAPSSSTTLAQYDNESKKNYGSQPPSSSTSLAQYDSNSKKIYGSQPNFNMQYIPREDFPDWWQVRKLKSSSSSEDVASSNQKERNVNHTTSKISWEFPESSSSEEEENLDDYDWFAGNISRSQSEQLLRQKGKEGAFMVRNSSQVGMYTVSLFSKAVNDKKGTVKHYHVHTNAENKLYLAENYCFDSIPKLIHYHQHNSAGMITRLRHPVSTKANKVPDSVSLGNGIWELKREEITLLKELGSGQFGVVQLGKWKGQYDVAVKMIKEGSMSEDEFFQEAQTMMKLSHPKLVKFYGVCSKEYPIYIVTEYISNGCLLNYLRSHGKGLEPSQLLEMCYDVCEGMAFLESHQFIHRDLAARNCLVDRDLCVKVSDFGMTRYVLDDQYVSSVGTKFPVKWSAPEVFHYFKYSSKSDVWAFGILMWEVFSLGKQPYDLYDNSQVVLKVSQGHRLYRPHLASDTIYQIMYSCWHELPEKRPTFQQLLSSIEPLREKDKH
To be noted: at 0.1 µM.
As to `CNC(=O)c1cccc(C#Cc2cncnc2Nc2ccc(OCc3cccc(F)c3)c(Cl)c2)c1`, the inhibition (commonly the relative decrease from the control value, in per cent) was -1.48%.
Take `Fc1ccc(-c2cc(-c3c[nH]nc3-c3ccccn3)ccn2)cc1`: the inhibition was -2.56%.
The same measure, in the same setting: as for `CN1CCC(n2cnc(-c3ccc(F)cc3)c2-c2ccnc(Nc3ccccc3)n2)CC1`, the figure is 6.66%; as for `CCn1c(-c2nonc2N)nc2c(C#CC(C)(C)O)ncc(OC3CCNCC3)c21`, 3.84%; as for `COc1cccc(-c2c[nH]c3c(N/N=C/c4ccncc4)ncnc23)c1`, 8.13%.
The same measure, in the same setting: as for `Cc1ccc2c(-c3ccnc(Nc4ccccc4)n3)c(-c3ccc(F)cc3)nn2n1`, the figure is 3.36%; as for `COC(=O)Nc1nc2ccc(Oc3ccc(NC(=O)Nc4cccc(Cl)c4)cc3)cc2[nH]1`, 1.98%; as for `COc1ccc(-c2cc(-c3c[nH]nc3-c3ccccn3)ccn2)cc1`, -1.41%.
Same read-out and setting: as for `COc1cc(/C=N/Nc2ncnc3[nH]ncc23)ccc1O`, the figure is 2.08%; as for `[O-][S+]1CCN(Cc2ccc(-c3ccc4ncnc(Nc5ccc(OCc6cccc(F)c6)c(Cl)c5)c4c3)o2)CC1`, 7.13%; as for `CCNC(=O)O[C@H]1CN[C@H](C#Cc2cc3ncnc(Nc4ccc(OCc5cccc(F)c5)c(Cl)c4)c3s2)C1`, -0.06%.
Consider `CC1=C(C(=O)Nc2cc(Cl)c3[nH]ncc3c2)C(c2ccc(C(F)(F)F)cc2)CC(=O)N1` (stereo not drawn), for which the inhibition came to 0.59%.
Still for that read-out and setting: as for `c1ccc(-c2nc3n(c2-c2ccc4c(c2)OCO4)CCC3)nc1`, the figure is -1.29%.
On the same count and under the same terms, as for `CCOc1ccc2c(-c3ccnc(Nc4cccc(C(F)(F)F)c4)n3)cnn2n1`, the figure is 3.34%.
The same measure, in the same setting: next, `CCN1CCC(CC(=O)Nc2n[nH]c3nnc(-c4cccc(F)c4F)cc23)CC1`: 1.54%.
On to `COc1ccc2[nH]c3c4[nH]c5ccc(OC)cc5c4c4c(c3c2c1)C(=O)NC4=O`, for which the inhibition was -2.69%.
Regarding `COc1ccc(-c2oc3ncnc(N)c3c2-c2ccc(NC(=O)Nc3cc(C(F)(F)F)ccc3F)cc2)cc1`, the inhibition was determined as 8.1%.
Still for that read-out and setting: as for `Fc1cccc(COc2ccc(Nc3ncnc4sc(-c5ccco5)cc34)cc2Cl)c1`, the figure is 2.98%; as for `COc1cc(N2CCN(C(C)C)CC2)ccc1Nc1nc(Nc2ccc(F)cc2C(N)=O)c2cc[nH]c2n1`, 1.88%; as for `CN(C)CCOc1ccc(-c2nc(-c3ccncc3)c(-c3ccc4c(c3)CC/C4=N\O)[nH]2)cc1`, 2.12%.
Consider `NC(=O)c1sc(-n2cnc3ccc(C(F)(F)F)cc32)cc1OCc1ccccc1Br`, for which the inhibition worked out at 1.05%.
On to `Nc1nc(-c2cccc(Cl)c2)c(-c2ccc3ncccc3n2)s1`, for which the inhibition turned out to be 2.53%.
Same read-out and setting: next, `CCCN1CCC(c2ccc(Nc3nc(Nc4cc(F)ccc4C(N)=O)c4cc[nH]c4n3)c(OC)c2)CC1`: 3.68%; `CCn1cc(-c2ccnc3[nH]ccc23)c(-c2cccc(NC(=O)Nc3ccc(OCc4ccccc4)cc3)c2)n1`: 1.09%; `NS(=O)(=O)c1ccc(Nc2ncc(-c3ccccc3)o2)cc1`: 0.13%.
For `CCCN(CCS(C)(=O)=O)Cc1ccc(-c2ccc3ncnc(Nc4ccc(OCc5cccc(F)c5)c(Cl)c4)c3c2)o1`, the inhibition came to 0.94%.
The same measure, in the same setting: next, `CCN(CC)S(=O)(=O)c1ccc(OC)c(Nc2ncc(-c3ccccc3)o2)c1`: -2.19%.
For `CS(=O)(=O)CCNCc1coc(-c2ccc3ncnc(Nc4ccc(OCc5ccccc5)cc4)c3c2)c1`, the inhibition was found to be 4.64%.
Still for that read-out and setting: next, `N#Cc1c(NC(=O)CN2CCOCC2)sc2c1CCCC2`: -0.4%; `COc1cccc(-n2ncc3c(N/N=C/c4ccc(F)cc4)ncnc32)c1`: -0.31%.
Still for that read-out and setting: as for `O=C(O[C@H]1CN[C@H](C#Cc2cc3ncnc(Nc4ccc(Cc5ccccc5)cc4)c3s2)C1)N1CCOCC1`, the figure is 1.38%; as for `COc1cc2c(cc1Nc1nc(Nc3ccsc3C(N)=O)c3cc[nH]c3n1)N(C(=O)CN(C)C)CCC2(C)C`, 3.79%.
On to `CCc1nn2ncccc2c1-c1ccnc(NC2CC2)n1`, for which the inhibition was determined as 3.6%.
`Cc1ccc(O)cc1Nc1ccnc2cc(-c3ccccn3)ccc12`: the inhibition amounted to 19.8%.

The target in the next test is T1, Cytoplasmic tyrosine-protein kinase BMX (Homo sapiens). Particulars: at 1 µM.
Turning to `CNC(=O)c1cccc(C#Cc2cncnc2Nc2ccc(OCc3cccc(F)c3)c(Cl)c2)c1`, the inhibition turned out to be 1.31%.
With `Fc1ccc(-c2cc(-c3c[nH]nc3-c3ccccn3)ccn2)cc1`, the inhibition came out at 3.99%.
Same read-out and setting: as for `CN1CCC(n2cnc(-c3ccc(F)cc3)c2-c2ccnc(Nc3ccccc3)n2)CC1`, the figure is 5.4%; as for `CCn1c(-c2nonc2N)nc2c(C#CC(C)(C)O)ncc(OC3CCNCC3)c21`, 7.52%.
The same measure, in the same setting: next, `COc1cccc(-c2c[nH]c3c(N/N=C/c4ccncc4)ncnc23)c1`: 45.1%; `Cc1ccc2c(-c3ccnc(Nc4ccccc4)n3)c(-c3ccc(F)cc3)nn2n1`: 42.7%.
The same measure, in the same setting: next, `COC(=O)Nc1nc2ccc(Oc3ccc(NC(=O)Nc4cccc(Cl)c4)cc3)cc2[nH]1`: 1.28%; `COc1ccc(-c2cc(-c3c[nH]nc3-c3ccccn3)ccn2)cc1`: 5.27%; `COc1cc(/C=N/Nc2ncnc3[nH]ncc23)ccc1O`: 32.4%.
Take `[O-][S+]1CCN(Cc2ccc(-c3ccc4ncnc(Nc5ccc(OCc6cccc(F)c6)c(Cl)c5)c4c3)o2)CC1`: the inhibition came out at 7.73%.
On the same count and under the same terms, next, `CCNC(=O)O[C@H]1CN[C@H](C#Cc2cc3ncnc(Nc4ccc(OCc5cccc(F)c5)c(Cl)c4)c3s2)C1`: 2.73%.
As to `CC1=C(C(=O)Nc2cc(Cl)c3[nH]ncc3c2)C(c2ccc(C(F)(F)F)cc2)CC(=O)N1` (stereo not drawn), the inhibition worked out at 4.11%.
Still for that read-out and setting: as for `c1ccc(-c2nc3n(c2-c2ccc4c(c2)OCO4)CCC3)nc1`, the figure is 1%; as for `CCOc1ccc2c(-c3ccnc(Nc4cccc(C(F)(F)F)c4)n3)cnn2n1`, 1.94%; as for `CCN1CCC(CC(=O)Nc2n[nH]c3nnc(-c4cccc(F)c4F)cc23)CC1`, 1.09%.
Same read-out and setting: next, `COc1ccc2[nH]c3c4[nH]c5ccc(OC)cc5c4c4c(c3c2c1)C(=O)NC4=O`: 16.6%; `COc1ccc(-c2oc3ncnc(N)c3c2-c2ccc(NC(=O)Nc3cc(C(F)(F)F)ccc3F)cc2)cc1`: 59.5%; `Fc1cccc(COc2ccc(Nc3ncnc4sc(-c5ccco5)cc34)cc2Cl)c1`: 2.36%.
Consider `COc1cc(N2CCN(C(C)C)CC2)ccc1Nc1nc(Nc2ccc(F)cc2C(N)=O)c2cc[nH]c2n1`, for which the inhibition worked out at 5.02%.
On the same count and under the same terms, as for `CN(C)CCOc1ccc(-c2nc(-c3ccncc3)c(-c3ccc4c(c3)CC/C4=N\O)[nH]2)cc1`, the figure is 3.36%; as for `NC(=O)c1sc(-n2cnc3ccc(C(F)(F)F)cc32)cc1OCc1ccccc1Br`, 2.91%.
For the compound `Nc1nc(-c2cccc(Cl)c2)c(-c2ccc3ncccc3n2)s1`, the inhibition came out at 5.31%.
For `CCCN1CCC(c2ccc(Nc3nc(Nc4cc(F)ccc4C(N)=O)c4cc[nH]c4n3)c(OC)c2)CC1`, the inhibition amounted to 6.36%.
Consider `CCn1cc(-c2ccnc3[nH]ccc23)c(-c2cccc(NC(=O)Nc3ccc(OCc4ccccc4)cc3)c2)n1`, for which the inhibition is -0.27%.
`NS(=O)(=O)c1ccc(Nc2ncc(-c3ccccc3)o2)cc1`: the inhibition is 5.05%.
The same measure, in the same setting: next, `CCCN(CCS(C)(=O)=O)Cc1ccc(-c2ccc3ncnc(Nc4ccc(OCc5cccc(F)c5)c(Cl)c4)c3c2)o1`: 3.89%; `CCN(CC)S(=O)(=O)c1ccc(OC)c(Nc2ncc(-c3ccccc3)o2)c1`: 7.38%; `CS(=O)(=O)CCNCc1coc(-c2ccc3ncnc(Nc4ccc(OCc5ccccc5)cc4)c3c2)c1`: 6.49%.
The same measure, in the same setting: as for `N#Cc1c(NC(=O)CN2CCOCC2)sc2c1CCCC2`, the figure is 3.55%.
On the same count and under the same terms, as for `COc1cccc(-n2ncc3c(N/N=C/c4ccc(F)cc4)ncnc32)c1`, the figure is 13%; as for `O=C(O[C@H]1CN[C@H](C#Cc2cc3ncnc(Nc4ccc(Cc5ccccc5)cc4)c3s2)C1)N1CCOCC1`, 4.65%; as for `COc1cc2c(cc1Nc1nc(Nc3ccsc3C(N)=O)c3cc[nH]c3n1)N(C(=O)CN(C)C)CCC2(C)C`, 5.73%.
Consider `CCc1nn2ncccc2c1-c1ccnc(NC2CC2)n1`, for which the inhibition amounted to 5.18%.
Same read-out and setting: as for `Cc1ccc(O)cc1Nc1ccnc2cc(-c3ccccn3)ccc12`, the figure is 69.2%.
